Reference: PubChem BioAssay AID602383 (National Center for Advancing Translational Sciences (NCATS), 2012)
Calls of active or inactive are those of the source. The call rests on the fitted dose curve; in most records, active means well fitted curve in the direction sought with a large enough effect; inactive means no such curve, though single readings can be large or run the other way.

Target: Pyruvate kinase PKM (Homo sapiens) (UniProt P14618)
Experiment: qHTS for Activators of Human Muscle Isoform 2 Pyruvate Kinase: Muscle Isoform 1 Assay
Settings: purified hPK-M1, ATP generation, Kinase-Glo luminescence, 1 h; series mostly up to 58.2 µM
Protocol: Human pyruvate kinase muscle isoform 1 (hPK-M1) enzyme was supplied as a highly purified (>95% pure) preparation from Harvard Medical School and assayed for its ability to generate ATP from ADP using phosphoenolpyruvate (PEP) as a substrate. ATP generation was detected in a coupled reaction by luciferase-mediated luminescence, an ATP-dependent process. Pyruvate kinase substrates, PEP and ADP, were present in the assay at Km and approximately 10-fold below Km respectively. The enzyme was assayed at an intermediate level of activity to screen for both inhibitors and activators. NIH Chemical Genomics Center [NCGC] NIH Molecular Libraries Probe Centers Network [MLPCN] MLPCN Grant: MH085679 Assay Submitter (PI): Matthew G. Vander Heiden, Harvard Medical School
Three uL of substrate mix (at r.t.) in assay buffer (50 mM Imidazole pH7.2, 50 mM KCl, 7 mM MgCl2, 0.01% Tween 20, 0.05% BSA) was dispensed into white solid bottom 1,536 well microtiter plates so that the final concentrations of substrates in the assay were 0.1 mM ADP and 0.5 mM PEP. 23 nL of compound were delivered by a pin tool and 1 uL of enzyme mix (final concentration of 1 nM) in assay buffer (4 degree Celsius) was added. Plates were incubated at room temperature for 1 hour. Two uL of detection mix (Kinase-Glo, Promega; at 4 degree Celsius protected from light) was added and luminescence read by a ViewLux (Perkin Elmer) at 1 second exposure/plate. Data were normalized to the uninhibited (row 31). Additionally, a no enzyme and 5-fold enzyme control was dispensed in row 32, split equally between the two conditions.

Sequence of Pyruvate kinase PKM (Homo sapiens) (P14618 whole entry, looked up, canonical isoform): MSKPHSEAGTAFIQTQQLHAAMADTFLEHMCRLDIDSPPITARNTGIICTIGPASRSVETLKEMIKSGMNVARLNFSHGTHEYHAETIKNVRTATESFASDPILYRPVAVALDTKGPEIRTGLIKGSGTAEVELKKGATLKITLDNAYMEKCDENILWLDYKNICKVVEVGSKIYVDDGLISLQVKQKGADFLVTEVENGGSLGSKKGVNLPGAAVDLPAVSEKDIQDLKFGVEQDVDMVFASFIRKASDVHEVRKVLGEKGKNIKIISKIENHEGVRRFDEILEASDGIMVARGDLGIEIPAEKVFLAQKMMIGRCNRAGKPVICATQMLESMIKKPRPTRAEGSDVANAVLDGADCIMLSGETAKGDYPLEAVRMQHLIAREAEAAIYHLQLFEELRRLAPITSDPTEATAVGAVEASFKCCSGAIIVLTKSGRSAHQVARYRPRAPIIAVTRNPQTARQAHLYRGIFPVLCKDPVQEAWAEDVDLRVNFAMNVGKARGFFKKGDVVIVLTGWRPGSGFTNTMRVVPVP

outcome, inactive:
Cn1c2cc(S(C)=O)sc2c2cnn(Cc3cccc(N)c3)c(=O)c21 (stereo unspecified), Cc1cc2c(s1)c1cnn(Cc3cc(F)ccc3F)c(=O)c1n2C, Cc1cc2c(s1)c1cnn(Cc3c(Cl)ccc(C)c3F)c(=O)c1n2C, Cc1cc2c(s1)c1cnn(Cc3ccc(F)cc3F)c(=O)c1n2C, Cc1cc2c(s1)c1cnn(Cc3cc(F)c(F)cc3F)c(=O)c1n2C, COc1cccc(Cn2ncc3c4sc(S(C)=O)cc4n(C)c3c2=O)c1 (stereo unspecified)
